Laboratory results reported in PubChem BioAssay AID1220 (Sanford-Burnham Center for Chemical Genomics, 2008).
About 1,300 (0.68%) of roughly 190,000 compounds were called active. Only a selection was taken, and actives are over-represented in it overall. Unmarked numbers belong to inactive results. Rule as the data show it: active = inhibition above about 50%; inactive = the rest.

Target: Mannose-6-phosphate isomerase (Homo sapiens) (UniProt P34949)
Assay: human PMI inhibitors, high substrate, primary screen, biochemical, fluorescence intensity, high mannose 6-phosphate (AID 1220)
Settings: recombinant PMI enzyme, coupled fluorescence intensity; at 20 µM; hits give high values

Chain of Mannose-6-phosphate isomerase (Homo sapiens) (P34949 whole entry, looked up): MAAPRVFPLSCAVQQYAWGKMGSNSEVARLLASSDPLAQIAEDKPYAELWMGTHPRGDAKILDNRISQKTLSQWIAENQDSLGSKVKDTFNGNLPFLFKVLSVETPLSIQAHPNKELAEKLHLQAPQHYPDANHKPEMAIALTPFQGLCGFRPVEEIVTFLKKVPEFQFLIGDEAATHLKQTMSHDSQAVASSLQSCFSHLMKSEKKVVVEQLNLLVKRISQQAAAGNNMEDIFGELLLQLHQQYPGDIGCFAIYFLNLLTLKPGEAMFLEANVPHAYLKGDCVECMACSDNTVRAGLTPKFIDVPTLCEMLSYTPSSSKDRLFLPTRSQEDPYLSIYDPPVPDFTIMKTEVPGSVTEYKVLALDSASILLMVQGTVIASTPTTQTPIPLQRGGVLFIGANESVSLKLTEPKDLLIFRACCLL

Structure (SMILES) | inhibition
CC1C(C#N)=C(N)OC2=C1C(=O)CC(c1ccccc1)C2 (configuration not stated) | 10.5%
COc1ccc(CCn2c(N)c(C(=O)NCc3ccco3)c3nc4ccccc4nc32)cc1OC | 51.6% (active)
Cc1[nH]c2ccccc2c1/C=N/NC(=O)Nc1ccccc1 | -7.2%
COc1ccc(NC(=O)c2ccco2)cc1N | 58.3% (active)
Cc1cc(C)c(S(=O)(=O)Nc2cccc3nsnc23)c(C)c1 | 19.4%
CCN(CC)S(=O)(=O)c1cccc(NC(=O)COC(=O)c2n[nH]c(=O)c3ccccc23)c1 | 53.3% (active)
CCC(=O)Nc1c(C#N)c2nc3ccccc3nc2n1C1CCCCC1 | 17.4%
COc1ccc2c(c1)CCc1cnc(N)nc1-2 | 60% (active)
NC(=O)NC(=O)CC1S/C(=N/N=C/c2ccccc2)NC1=O (configuration not stated) | -2%
COc1cccc(CNC(=S)Nc2cc(C)cc(C)c2)c1 | 4.2%
O=C(NCc1ccco1)C1CCN(c2nc3ccccc3n2Cc2ccccc2F)CC1 | 25.8%
O=C(c1ccccc1)c1coc2c1C(=O)c1ccccc1C2=O | 30.7%
O=C(NCCCCCCNC(=O)C1CCCC1)C1CCCC1 | -0.9%
CN(c1ccccc1)S(=O)(=O)c1ccc(Cl)c(C(=O)Nc2ccc(-c3nc4ccccc4[nH]3)cc2)c1 | 3.8%
COc1ccc(CNC(=O)COC(=O)/C=C/c2ccco2)cc1 | -4.8%
O=C(CSc1ccc(C(F)(F)F)cc1[N+](=O)[O-])Nc1ccc2ccccc2c1 | 10.8%
COc1ccccc1NC(=O)CN1CCN(c2ccccn2)CC1 | -9%
CC(=O)Nc1ccc2c(c1)C(=O)c1ccccc1C2=O | -69.9%
CCOC(=O)c1ccc(NC(=O)C(C)N2C(=O)c3ccccc3C2=O)cc1 (configuration not stated) | 5%
COc1ccc2nc(C(C)O)[nH]c2c1 (configuration not stated) | 13.3%
CCN1/C(=C/c2ccc3cc(C)ccc3[n+]2CC)Sc2cc(C)ccc21 | 15%
Cc1ccc2c(Cl)cc(Cl)c(OCC(=O)N3CCCC3)c2n1 | 54.6% (active)
O=C(COC(=O)c1cccs1)NCc1ccco1 | -3.4%
Cc1ccc(NC(=S)Nc2ccc3cn[nH]c3c2)cc1 | 57.8% (active)
COc1ccc(Cc2n[nH]c(=S)n2C)cc1Br | 0.8%
CCOc1ccc(CNC(=O)CCc2cn(Cc3ccccc3)c3ccccc23)cc1 | 0.6%

Structure (SMILES) | inhibition
Cc1nnc(N/N=C/c2ccco2)n1N | 56.6% (active)
CCOC(=O)c1cc2c(ccn2C)n1CC(=O)N1CCCC(C)C1 (configuration not stated) | 7.2%
COc1cc(CN2CCC(C(=O)N3CCN(c4ccccc4F)CC3)CC2)cc(OC)c1OC | 9.1%
CC1=NN(c2nc(-c3ccc(C)cc3)cs2)C(=O)C1N=Nc1ccc2ccccc2c1 (configuration not stated) | 10.1%
CCc1nnc(NC(=O)CCC(=O)N2CCN(CCc3ccccc3)CC2)s1 | -5.9%
CCc1ccc2c(c1)c1nc(C)sc1n2CC | 55.2% (active)
O=C(CSCc1ccccc1)N1CCN(Cc2ccc3c(c2)OCO3)CC1 | 9.8%
CCN(CC)CCNC(=O)CSc1c2c(nc3cc(Cl)ccc13)CCCC2 | 56.3% (active)
COc1ccc(C(C)C)cc1S(=O)(=O)N1CCN(c2ccccc2)CC1 | 6.8%
CCCC(=O)NC(c1ccco1)c1cc([N+](=O)[O-])c2cccnc2c1O (configuration not stated) | 7.9%
Cc1nnc(NC(=O)C(C)Oc2ccc3c(C)cc(=O)oc3c2)s1 (configuration not stated) | -8.9%
COc1cc(/C=C(\C#N)c2nc3ccc(C)cc3[nH]2)c([N+](=O)[O-])cc1OC | 47.8%
CCCN1CCN(CCCNC(=O)CCNC(=O)Cn2ccc3ccccc3c2=O)CC1 | -3.5%
CC(NC(=O)c1cc2ccccc2o1)c1ccccc1 (configuration not stated) | -9.3%
CC1=C(C(=O)Nc2ccccc2)C(c2cccs2)NC(=O)N1 (configuration not stated) | -0.7%
Cc1ccc(NS(=O)(=O)Cc2ccccc2)nc1 | 16.5%
O=C(Nc1ccc2nsnc2c1)N1CCCCCC1 | 21.5%
CC(C)Oc1ccc(C(CC(=O)O)n2cnnn2)cc1 (configuration not stated) | 2%
COc1ccc(N2CCN(c3ccc(C(N)=O)cc3[N+](=O)[O-])CC2)cc1 | 16.5%
Cc1nnc(N/N=C/c2c(Cl)cccc2Cl)n1N | 32.3%
C/C(CCc1ccco1)=N/NC(=O)CCC(=O)Nc1ccc(Br)cc1 | 7.1%
CCN(CC)C(=O)C1=C(C)Nc2nnnn2C1c1cccnc1 (configuration not stated) | 6.1%
Cc1ccc(S(=O)(=O)N2CCCCC2)cc1NC(=O)COC(=O)C1CC2C=CC1C2 (configuration not stated) | 11%
O=C(Cc1ccc(F)cc1)N/N=C/c1ccccn1 | 16.5%
OC1CCCN(Cc2cn(Cc3ccccc3)nc2-c2cc3ccccc3o2)C1 (configuration not stated) | 15.3%
CCN1CCN(C(=O)c2ccccc2NS(=O)(=O)c2ccc(Cl)cc2)CC1 | -3.6%

Structure (SMILES) | inhibition
CC1(C)Oc2ccc(C(=O)N3CCCC3)cc2N(CC(=O)NCc2ccccc2)C1=O | -8.2%
O=C(c1ccc(OC2CCN(Cc3ccccn3)CC2)cc1)N1CCCC(O)C1 (configuration not stated) | -8.1%
CCC(C)c1ccc(NC(=S)NCCn2cc(Br)cn2)cc1 (configuration not stated) | 14.5%
COc1cccc(NC(=O)CSc2nc3c(c(=O)n2C)SC(C)C3)c1 (configuration not stated) | 2.4%
CC(C)(C)c1ccc(C(=O)NNc2cc(N3CCCCC3)nc(N3CCCCC3)n2)cc1 | 18.1%
CCc1ccccc1NC(=O)c1cccc(Oc2ccc([N+](=O)[O-])cc2Cl)c1 | 6.1%
Cc1ccc(CN(Cc2cc3cc4c(cc3[nH]c2=O)OCCO4)Cc2nnnn2Cc2ccco2)cc1 | 17.2%
Cc1nc(C#N)c(N/N=C/c2cccc(Cl)c2)o1 | 12.6%
C=CCNC(=O)CN(c1ccccc1OCC)S(=O)(=O)c1ccc(C)cc1 | 9.1%
Nn1cnnc1N/N=C/c1ccc(Cl)c([N+](=O)[O-])c1 | 60.2% (active)
CCC(C)(C)NC(=O)c1cc(C(=O)OC)cc([N+](=O)[O-])c1 | -6.6%
Cc1cc(C)c(O)c(N)c1 | 61.3% (active)
Cc1ccc2c(c1)-c1ccccc1S(=O)(=O)N2 | -0.5%
COc1ccc(-n2nc3c(N)n[nH]c3cc2=O)cc1 | -97.5%
Clc1ncc(CSc2ccccc2)s1 | -2.5%
CCN(CC)c1ccc(/C=N/NC(=S)NC)c(O)c1 | 21.9%
COc1ccc(/C=N/NC(=O)c2nn(-c3ccccc3)c(=O)c3c(N)scc23)cc1 | 52.4% (active)
O=C(O)Cc1c(O)ccc2ccccc12 | 9.9%
O=c1[nH]c2cc([N+](=O)[O-])c(NCCO)c([N+](=O)[O-])c2[nH]1 | 3.7%
CCN(CC)Cc1cc(O)c(CN(CC)CC)cc1O | 54.7% (active)
COc1ccc(C(=O)Nc2cccc(C(C)=O)c2)c(OC)c1OC | 8.1%
CC1(c2ccccc2Cl)NC(=O)N(CC(=O)NCc2ccco2)C1=O (configuration not stated) | -3%
Cc1nnc(N/N=C/c2ccc(-c3ccccc3F)o2)n1N | 33.4%
Nc1ccc2nn(-c3ccccc3)nc2c1 | 57.9% (active)
Cc1[nH]c2c(C)cccc2c1CCNC(=O)c1ccc2c(c1[N+](=O)[O-])C(=O)c1ccccc1C2=O | 55.5% (active)
Cc1ccc(OS(=O)Nc2cccc3nccnc23)cc1 (configuration not stated) | 5.5%

Structure (SMILES) | inhibition
COc1cc(C2C3=C(CCCC3=O)Nc3ccc4ncccc4c32)ccc1O (configuration not stated) | 27.4%
Cc1ccc(-c2nc(N)sc2-c2ccc(C)cc2)cc1 | 13.6%
Cc1cc(C)nc(-n2cc(C(=O)c3cc(F)ccc3O)cn2)n1 | 52.4% (active)
Cc1ccc(NC(=O)CN(C)S(=O)(=O)c2cccc3cccnc23)cc1 | 15.3%
COc1ccc(S(=O)(=O)NCc2cccs2)cc1 | -18.3%
COCCCNC(=O)c1c(N)n(-c2ccc(S(N)(=O)=O)cc2)c2nc3ccccc3nc12 | 38.7%
c1ccc2sc(N3CCOCC3)nc2c1 | -4.3%
COC(=O)c1nc2nc(C)cc(=O)n2[nH]1 | 3.3%
CC1=C(C)C(=O)C(CCCCC#CCCCC#CCO)=C(C)C1=O | 19.9%
CCC(=O)N(CC)C1=C(O)c2ccccc2C(=O)C1=O | 15.9%
CCN(CC)c1ccc(C=Nc2cc(C)ccc2C)c(O)c1 | 58.3% (active)
O=C(O)c1cccc(NS(=O)(=O)c2ccc3nnn(O)c3c2)c1 | 11.9%
Cc1cc(O)ccc1N=Cc1c(C(F)(F)F)[nH][nH]c1=O | 62.2% (active)
CCN(CC)c1ccc(/C=N/Nc2ccc(C)cc2)c(O)c1 | -70.5%
CCOc1cc(N2CCOCC2)c(OCC)cc1NC(=O)c1ccc(S(C)(=O)=O)cc1 | 54.7% (active)
N#Cc1c(NCCN)nc(NCc2ccccc2)c2c1CCN(Cc1ccccc1)C2 | 52.6% (active)
CCn1c2ccccc2c2nc3cc(C(=O)O)ccc3nc21 | 33.7%
COc1ccc(Oc2ccccc2C#N)cc1 | 4.7%
CN(C)c1nc(N)nc(-c2nc3ccccc3s2)n1 | 6.8%
O=C(Nc1nn[nH]n1)c1cccc([N+](=O)[O-])c1 | 1.8%
COCCn1c(Br)nc2c1c(=O)n(C)c(=O)n2C | 0.3%
COc1ccc(/C=C/C(=O)c2ccc(OC)cc2OC)c(OC)c1 | 9.4%
CCN(CC)C(=O)COC(=O)c1cc(-c2ccc(OC)cc2)nc2ccccc12 | 7%
CSCCNC(=O)c1ccc(OC2CCN(CCc3ccccc3)CC2)cc1 | -9.3%
